High-throughput results from PubChem.
Shown are actives, neighbours in structure and some others; about 19% of the full set was active somewhere.
TDP1 cell CPT – DT40-hTDP1 cell growth loss with CPT; actives 12% (n = 420,000); chicken DT40 Tdp1-/-;hTDP1 cells + 20 nM CPT, ATP luminescence, 48 h; AID 686979; Potency, µM (highest dose often 46.2 µM), for inactives: top-dose activity change, negative = growth inhibition, actives largely listed as inhibitors; note: nearly all actives have a fitted effect of over 55% in size
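Chicken DT40 Tdp1-/- cells stably complemented with human TDP1 were seeded at 400 cells/well in medium containing 20 nM camptothecin, exposed to pin-transferred compounds, and grown at 37 °C for at least 48 hr. Viability was read as ATP luminescence.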
KB-V1 cytotox – KB-V1 MDR subline cytotoxicity. actives 3.4% (n = 400,000). KB-V1 MDR cells viability, CellTiter-Glo, 72 h. Potency, µM (series often up to 46.1 µM), actives largely listed as cytotoxic. AID 1347076; note: nearly all actives have a fitted effect of over 60% in size
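Drug-selected KB-V1 cells, grown in DMEM lacking phenol red with 10% FBS, receive compound titrations; after three days at 37 degrees C, surviving cell ATP is quantified by CellTiter-Glo luminescence and responses normalized and curve-fitted.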
HT1080NT lethal – kills 2HG-producing HT-1080-NT fibrosarcoma cells; actives 1.6% (n = 360,000); HT-1080-NT fibrosarcoma viability, CellTiter-Glo ATP luminescence, 48 h; Potency, µM (highest dose often 46.1 µM), for the others: at the highest dose activity, negative = less viability, actives largely listed as cytotoxic;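 note: NT is the 2HG producing partner of a matched IDH1 knockdown line; 0% = DMSO-treated cells and -100% = media-only wells without cells; nearly all actives have a fitted effect of over 55% in size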
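Viability by CellTiter-Glo luminescence after 48 h compound exposure at 37C of HT-1080-NT cells (750/well, RPMI, 5% FBS). % activity scaled between DMSO wells and medium-only wells, then curve-fitted and categorized by curve class.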
DT40 TDP1 no CPT – qHTS for Inhibitors of human tyrosyl-DNA phosphodiesterase 1 (TDP1): qHTS in cells in absence of CPT; actives 15% (n = 420,000); AID 686978, 2013; DT40 Tdp1-/- hTDP1 cells, no CPT, ATP luminescence, 48 h; Potency, µM (doses to about 46.2 µM), inactives show top-dose activity change, negative = growth inhibition, usual class: inhibitors; note: nearly all actives have a fitted effect of over 55% in size
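A cellular qHTS used chicken DT40 cells lacking endogenous Tdp1 but carrying stably transfected human TDP1. Compounds were applied without camptothecin, and cell growth kinetics were judged by ATP-dependent luminescence after ≥48 hr.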
KB-3-1 cytotox – KB-3-1 parental cell cytotoxicity; KB-3-1 viability, CellTiter-Glo ATP luminescence, 72 h; Potency, µM (doses to about 46.1 µM), usual class: cytotoxic; actives 1.4% (n = 400,000); AID 1347075; note: nearly all actives have a fitted effect of over 60% in size
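Cytotoxicity measured as CellTiter-Glo luminescence after 72 h at 37 C. Compound titrations were pinned onto drug-naive KB-3-1 parental adenocarcinoma cells grown in DMEM with 10% FBS, and normalized data fitted to concentration-response curves.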
HT1080 IDH1KD tx – toxicity to HT-1080 IDH1 knockdown cells (counter line) | actives 2% (n = 360,000) | Potency, µM (top dose mostly 46.1 µM), inactives show top-dose activity, negative = toxicity, actives largely listed as cytotoxic | HT-1080 IDH1 knockdown viability, ATP luminescence, 48 h | AID 686971;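 note: 0% = DMSO wells and -100% = cell-free medium wells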
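Viability of IDH1-knockdown HT-1080 fibrosarcoma cells was assessed by CellTiter-Glo after 48 h at 37 °C with titrated compound; concentration-effect curves were classified by fit quality and response size.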
* = called active by the depositor; [ ] = dose if it differs, or a comment. Calls come from the whole dose curve; as a rule, active = well fitted curve in the direction sought with a large enough effect; inconclusive = small, poorly fitted or top-dose-only effect, or another doubt; inactive = no such curve, though single readings can be large; an effect the other way counts as inactive or inconclusive. Unless noted, % is set by controls: 0 for no effect and ±100 for the full control effect; potency is the fitted concentration of half-maximal effect.

Screening CCOC(=O)c1ccc(NC(=S)NCCc2ccccc2F)cc1 returned TDP1 cell CPT inconclusive, KB-V1 cytotox inconclusive, HT1080NT lethal -16.7%, DT40 TDP1 no CPT 23.1µM*, KB-3-1 cytotox inactive and HT1080 IDH1KD tx -6.7%.
For CCCCC1CCC(C(=O)N2CC(=O)Nc3ccc(C)cc3C2c2ccc(F)cc2)CC1 (configuration not stated) the results were TDP1 cell CPT 9.2µM*, KB-V1 cytotox inconclusive, DT40 TDP1 no CPT inconclusive and KB-3-1 cytotox inactive.
Cc1cccc(C(=O)N(c2ccccn2)C(C)c2ccco2)c1 (configuration not stated) was read as TDP1 cell CPT inconclusive, KB-V1 cytotox inactive, HT1080NT lethal 10.2%, DT40 TDP1 no CPT inconclusive, KB-3-1 cytotox inactive and HT1080 IDH1KD tx 3.9%.
For Nc1[nH]c(C(=O)c2ccccc2)c(-c2ccc(F)cc2)c1C(=O)NCCc1c[nH]c2ccccc12 the results were TDP1 cell CPT inconclusive, KB-V1 cytotox inconclusive, HT1080NT lethal 4.4%, DT40 TDP1 no CPT 23.1µM*, KB-3-1 cytotox inconclusive and HT1080 IDH1KD tx 2.6%.
`Cc1nn(C2CCS(=O)(=O)C2)c(C)c1CN(C)C(=O)c1ccc(F)cc1` (configuration not stated) gave TDP1 cell CPT -4.4%, KB-V1 cytotox inactive, HT1080NT lethal 1.6%, DT40 TDP1 no CPT -12.7%, KB-3-1 cytotox inactive and HT1080 IDH1KD tx -4.2%.
For O=C(CN1C(=O)c2cccnc2Oc2ccc(Cl)cc21)NC1CCCCC1 the results were TDP1 cell CPT inconclusive, KB-V1 cytotox inactive, HT1080NT lethal -0.8%, DT40 TDP1 no CPT -21.5%, KB-3-1 cytotox inactive and HT1080 IDH1KD tx -4.5%.
Screening CCC1CCCCN1CCCNC(=O)c1ccc2c(c1)sc1nc(-c3ccc(F)cc3)cn12 (configuration not stated) returned TDP1 cell CPT 4.11µM*, KB-V1 cytotox inactive, DT40 TDP1 no CPT 2.59µM* and KB-3-1 cytotox inactive.
`COc1ccc(NC(=O)c2sc(=O)n(Cc3cccc(C(F)(F)F)c3)c2C)cc1OC` gave TDP1 cell CPT inconclusive, KB-V1 cytotox inconclusive, HT1080NT lethal -1.9%, DT40 TDP1 no CPT inconclusive, KB-3-1 cytotox 8.2µM* and HT1080 IDH1KD tx inconclusive.
`O=C1CCCc2nc(N3CCN(Cc4ccccc4)CC3)ncc21` gave TDP1 cell CPT inconclusive, KB-V1 cytotox 20.6µM*, HT1080NT lethal -16.6%, DT40 TDP1 no CPT -14.9%, KB-3-1 cytotox inactive and HT1080 IDH1KD tx 0.1%.
For Cc1c(C(=O)Nc2cccc(Cl)c2)oc2ccc(S(=O)(=O)N(C)C3CCCCC3)cc12 the results were TDP1 cell CPT inconclusive and DT40 TDP1 no CPT 20.6µM*.
`CCc1nn2c(=O)c(S(=O)(=O)Nc3ccc(OC)c(Cl)c3)c(C)nc2s1` gave TDP1 cell CPT -27.2%, KB-V1 cytotox inactive, DT40 TDP1 no CPT inconclusive and KB-3-1 cytotox inactive.
CCc1sc(Nc2cccc(Cl)c2)nc1-c1cc2cccc(OC)c2oc1=O was read as TDP1 cell CPT inconclusive, KB-V1 cytotox inactive, DT40 TDP1 no CPT 16.4µM* and KB-3-1 cytotox inactive.
`CC(CCc1ccccc1)N1CCN(C)CC1` (configuration not stated) gave TDP1 cell CPT 26.3%, KB-V1 cytotox inactive, HT1080NT lethal 3.4%, DT40 TDP1 no CPT -22.6%, KB-3-1 cytotox inactive and HT1080 IDH1KD tx 4.6%.
Screening CCOC(=O)Cn1nnnc1CN(Cc1cccs1)Cc1cc2cc(C)ccc2[nH]c1=O returned TDP1 cell CPT inconclusive, KB-V1 cytotox inactive, HT1080NT lethal 3.3%, DT40 TDP1 no CPT inconclusive, KB-3-1 cytotox inactive and HT1080 IDH1KD tx -1.4%.
`CN(Cc1ccccc1)Cc1cc(=O)oc2ccc3ccccc3c12` gave TDP1 cell CPT inconclusive, KB-V1 cytotox inactive, HT1080NT lethal 0.4%, DT40 TDP1 no CPT 18.4µM*, KB-3-1 cytotox inactive and HT1080 IDH1KD tx -11.6%.
`COc1ccc(OC)c(Nc2nc(N)nc(-c3cc4ccccc4o3)n2)c1` gave TDP1 cell CPT inconclusive, KB-V1 cytotox 14.6µM*, HT1080NT lethal -27.9%, DT40 TDP1 no CPT 18.4µM*, KB-3-1 cytotox inconclusive and HT1080 IDH1KD tx 2.0%[9.24 µM].
Screening CC1CCCCN1CCCNC(=O)C1CCN(c2nc3ccccc3o2)CC1 (configuration not stated) returned TDP1 cell CPT 3.2%, KB-V1 cytotox inactive, HT1080NT lethal -12.8%, DT40 TDP1 no CPT -17.7%, KB-3-1 cytotox inactive and HT1080 IDH1KD tx -4.7%.
CC(=O)N1CC(C)Sc2ccc(S(=O)(=O)NCCc3cccc(C)c3)cc21 (configuration not stated) was read as TDP1 cell CPT inconclusive, KB-V1 cytotox inactive, HT1080NT lethal -17.1%, DT40 TDP1 no CPT 14.6µM*, KB-3-1 cytotox inactive and HT1080 IDH1KD tx -9.8%.
O=C(NCc1cccs1)c1ccc2c(c1)sc1nc(-c3ccc(F)cc3)cn12 was read as TDP1 cell CPT -20.2% and DT40 TDP1 no CPT inconclusive.
O=C1c2[nH]nc(-c3ccccc3O)c2C(c2ccccc2)N1Cc1ccco1 (configuration not stated) was read as TDP1 cell CPT 23.1µM*, KB-V1 cytotox inactive, HT1080NT lethal inconclusive, DT40 TDP1 no CPT 20.6µM*, KB-3-1 cytotox inactive and HT1080 IDH1KD tx inconclusive.
For CC(C)C[C@H]1CN(CCCC[C@@H]2CNC(=O)C(=O)N2Cc2ccccc2)C(=O)C(=O)N1CC1CCCCC1 the results were TDP1 cell CPT -1.3%, KB-V1 cytotox inactive, HT1080NT lethal 13.9%, DT40 TDP1 no CPT -0.6%, KB-3-1 cytotox inactive and HT1080 IDH1KD tx 4.4%.
For CCOc1ccccc1CNC(=O)c1oc2c(c1C)-c1nn(Cc3cccc(Cl)c3)cc1CC2 the results were TDP1 cell CPT inconclusive and DT40 TDP1 no CPT 20.6µM*.
